SMILES strings stand for the structures. The panel holds about 83,000 compounds, 20% with a hit somewhere; the sample as a whole holds those more often.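 Results are percent growth after 48 hours of single-concentration exposure. 100 means growth as in untreated cells, lower positive values show inhibition; negative values down to -100 show cell death.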 A number with no mark means an inactive call. Calls of active or inactive are those of the source. The calls were made as follows: active = growth percent below 10; inactive = the rest.

This is an account of results in PubChem BioAssay (NCI).

Some test systems named below: NCI-H23 lung; NCI-H226 lung; NCI-H322M lung; HOP-62 NSCLC; NCI-H460 lung; NCI-H522 lung; A549/ATCC NSCLC; 786-0 renal; COLO 205 colon; DU-145 prostate; K-562 leukemia; MALME-3M melanoma; MDA-MB-231 breast; RXF 393 renal; SF-268 CNS; SF-295 CNS; SF-539 CNS; UACC-257 melanoma; M14 melanoma.
Common to all, as to test: NCI-60 one-dose screen, 48 h (100 = growth as untreated, 0 = no growth, -100 = all killed)
What all share (details): 10 µM unless noted

With `COc1c(F)ccc(C(=O)Nc2ccc3nc(NC(=O)C4CCCN(S(=O)(=O)c5cccc(Cl)c5)C4)sc3c2)c1F` (stereo not drawn), the growth in the experiment on NCI-H23 lung is 88.9%; with NCI-H226 lung, 77.3%; in the experiment with NCI-H322M lung it was 87.2%; with HOP-62 NSCLC, 103%; with NCI-H460 lung, 82%; with NCI-H522 lung, 79%. Also, the growth in the experiment on A549/ATCC NSCLC was 68%; in the experiment on 786-0 renal, 61%; in the experiment on COLO 205 colon, 86.2%; in the experiment on DU-145 prostate it was 90.5%; with K-562 leukemia it was 53.8%; in the experiment on MALME-3M melanoma, 97.6%. The growth in the experiment on MDA-MB-231 breast was 87.9%; in the experiment with RXF 393 renal, -6.85% (active); in the experiment on SF-268 CNS, 86.9%; in the experiment on SF-295 CNS, 78.7%; in the experiment with SF-539 CNS, 70.7%; in the experiment on UACC-257 melanoma it was 84.7%. Further, the growth with M14 melanoma was 84.7%.
As to `C=C1CC[C@@H]2[C@]3(C)COC(c4cn[nH]c4-c4ccc(F)cc4)O[C@@H]3CC[C@@]2(C)[C@@H]1C/C=C1/C(=O)OCC1O` (stereo partly drawn), the growth in the experiment on NCI-H23 lung is -67.3% (active); with NCI-H226 lung it was -83.5% (active); in the experiment with NCI-H322M lung, 44%; in the experiment on HOP-62 NSCLC, -10.7% (active); with NCI-H460 lung, -63.5% (active); in the experiment on NCI-H522 lung, -59.7% (active). For the same molecule, the growth with A549/ATCC NSCLC was -14.2% (active); in the experiment on 786-0 renal, -89.2% (active); in the experiment with COLO 205 colon, -39.4% (active); with DU-145 prostate, -23% (active); with K-562 leukemia, -24.2% (active); in the experiment with MALME-3M melanoma, -44.7% (active). For the same molecule, the growth in the experiment on MDA-MB-231 breast is -40.5% (active); in the experiment with RXF 393 renal it was -86% (active); with SF-268 CNS, 16.9%; in the experiment with SF-295 CNS it was -26.8% (active); in the experiment on SF-539 CNS it was -83.2% (active); in the experiment on UACC-257 melanoma, -44.6% (active). In the experiment on M14 melanoma, the growth is -63.4% (active).
Regarding `O=C(NN1C(=O)/C(=C/C=C/c2ccc([N+](=O)[O-])o2)SC1=S)c1cccc(O)c1`, the growth with NCI-H23 lung is -89% (active); with NCI-H226 lung, -92.2% (active); with NCI-H322M lung, -66.9% (active); in the experiment on HOP-62 NSCLC, -73.5% (active); in the experiment on NCI-H460 lung, -49.3% (active); in the experiment on NCI-H522 lung, -96.6% (active). The growth with A549/ATCC NSCLC was -67.4% (active); in the experiment with 786-0 renal, -91.5% (active); in the experiment on COLO 205 colon, -79.7% (active); in the experiment on DU-145 prostate, -99.2% (active); in the experiment with K-562 leukemia it was 6.17% (active); in the experiment with MALME-3M melanoma, -99.2% (active). In addition, the growth in the experiment on MDA-MB-231 breast was -98.4% (active); with RXF 393 renal, -89.6% (active); in the experiment on SF-268 CNS, -91.3% (active); in the experiment on SF-295 CNS it was -40.1% (active); in the experiment with SF-539 CNS, -100% (active); in the experiment with UACC-257 melanoma it was -85.2% (active). In addition, the growth with M14 melanoma was -89% (active).
Consider `CCCn1cc(-c2nc(Nc3ccc(C(=O)NCCCCNc4cccc5c4C(=O)N(C4CCC(=O)NC4=O)C5=O)cc3)nc3[nH]ccc23)cn1` (stereo not drawn), for which the growth is 65.3% in the experiment with NCI-H23 lung; 20.9% in the experiment on NCI-H226 lung; 7.64% (active) with NCI-H322M lung; -1.38% (active) with HOP-62 NSCLC; 107% with NCI-H460 lung; 27% in the experiment with NCI-H522 lung. The growth in the experiment with A549/ATCC NSCLC was 21.1%; in the experiment on 786-0 renal it was 22.9%; in the experiment with COLO 205 colon it was -10.3% (active); in the experiment on DU-145 prostate, 64.1%; in the experiment on K-562 leukemia, 15.8%; with MALME-3M melanoma it was -24.4% (active). For the same molecule, the growth in the experiment with MDA-MB-231 breast was -23.3% (active); in the experiment with RXF 393 renal, 34.9%; with SF-268 CNS it was 28.2%; in the experiment on SF-295 CNS, 28.3%; with SF-539 CNS, 26.6%; with UACC-257 melanoma it was 96.4%. In addition, the growth with M14 melanoma is 21.4%.
For the molecule `Cc1cccc(-c2nc(Nc3ccc(C)c(S(N)(=O)=O)c3)c3ccccc3n2)c1`, the growth in the experiment on NCI-H23 lung is 12.9%; in the experiment on NCI-H226 lung, 41.9%; in the experiment with NCI-H322M lung it was 34%; in the experiment with HOP-62 NSCLC, 76.1%; with NCI-H460 lung it was 19%; with NCI-H522 lung it was -30.5% (active). The growth in the experiment on A549/ATCC NSCLC is 26.5%; in the experiment with 786-0 renal, 10.8%; in the experiment with COLO 205 colon, 37.8%; with DU-145 prostate it was 53.2%; with K-562 leukemia, 7.2% (active); with MALME-3M melanoma, 46.6%. In addition, the growth in the experiment with MDA-MB-231 breast is 10.9%; in the experiment on RXF 393 renal it was 22.6%; with SF-268 CNS it was 50.9%; in the experiment with SF-295 CNS, 5.63% (active); with SF-539 CNS, 9.73% (active); in the experiment with UACC-257 melanoma it was 76.4%. Further, the growth with M14 melanoma was 31.4%.
For `CCCCSc1nc(Nc2ccc(C(C)=O)cc2)c(C#N)c(-c2ccc(OC)cc2)n1`, the growth in the experiment with NCI-H23 lung was 60.8%; with NCI-H226 lung, 31.3%; in the experiment with NCI-H322M lung, 75.4%; with HOP-62 NSCLC, 73.9%; in the experiment on NCI-H460 lung it was 27.6%; with NCI-H522 lung it was 87.8%. Moreover, the growth in the experiment on A549/ATCC NSCLC was 45.5%; in the experiment on 786-0 renal, -12.4% (active); in the experiment on COLO 205 colon, 82.3%; in the experiment on DU-145 prostate, 88.5%; in the experiment with K-562 leukemia, 69.6%; in the experiment on MALME-3M melanoma it was 77.2%. In addition, the growth in the experiment on MDA-MB-231 breast was 60.6%; in the experiment on SF-268 CNS, 63.1%; in the experiment with SF-295 CNS it was 47.6%; in the experiment with SF-539 CNS, 25.9%; in the experiment with UACC-257 melanoma, 104%; in the experiment with M14 melanoma, 91.8%.
